High-throughput results (PubChem BioAssay)
MLLE-PAM2 inh: blocks PAM2 peptide binding to the PABP1 MLLE domain; inhibition, % at 20 µM; GST-MLLE / FITC-PAM2 fluorescence polarization; P11940; 0.36% of 360,000 active; in the data active means inhibition above about 35%, passing the limit was not always enough;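 further: plate controls were DMSO wells with GST-MLLE for no effect and wells lacking GST-MLLE protein for full effect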
eIF4H inh: inhibitors of RNA binding by human eIF4H. AID 2012. 0.94% of 290,000 active. inhibition, % at 35 µM. eIF4H fluorescence polarization binding assay;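 further: calls also rest on retests at 20 µM and on dose response follow-up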
PABP polyA inh: PABP-poly(A) binding inhibition. P11940. PABP-poly(A) RNA binding, fluorescence polarization. calls only at 35 µM. 1% of 290,000 active. AID 2014;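 further: calls also rest on retests at 20 µM and on dose response follow-up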
Efa HMGR inh: inhibitors of class II HMG-CoA reductase from Enterococcus faecalis; purified E. faecalis HMGR, NADPH absorbance 340 nm kinetic; inhibition, % at 10 µM; 0.41% of 190,000 active; AID 1066;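 active means inhibition above a set limit, the median over all tested compounds plus 3 SD, cut at about 9.5% in these data; inconclusive means no clear call, values can overlap the other calls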;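 further: enzyme runs in reverse so mevalonate oxidation gives rising NADPH absorbance; 0% = complete reaction with DMSO and 100% = background rate lacking mevalonate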
PHOSPHO1 block: blocks human PHOSPHO1 phosphatase activity | Q8TCT1 | recombinant PHOSPHO1, absorbance phosphatase assay | inhibition, % at 13.3 µM | 1.1% of 290,000 active; in the data active means inhibition above about 60%
Target sequence (Q8TCT1 whole entry, looked up): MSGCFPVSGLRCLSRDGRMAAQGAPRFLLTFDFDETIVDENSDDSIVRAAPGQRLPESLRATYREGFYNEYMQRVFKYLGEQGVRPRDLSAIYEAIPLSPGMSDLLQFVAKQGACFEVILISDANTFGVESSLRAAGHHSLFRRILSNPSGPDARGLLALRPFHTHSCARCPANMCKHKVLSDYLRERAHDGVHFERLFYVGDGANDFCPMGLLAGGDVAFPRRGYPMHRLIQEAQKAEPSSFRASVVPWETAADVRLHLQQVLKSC
Active calls of the source: *; i = inactive; ? = inconclusive; . = no result shown; + = active, no number. A selection: hits, their analogues and other compounds. The true share with any hit is near 2.4%. Unless noted, how the calls were made is not given here.

SMILES	MLLE-PAM2 inh	eIF4H inh	PABP polyA inh	Efa HMGR inh	PHOSPHO1 block
Cc1cnc(NC(=O)c2cc3ccccc3o2)s1	-6.0	1.1	i	29.7*	10.5
CNC(=O)c1c(NC(=O)C2=COCCO2)sc2c1CCN(C(=O)OC)C2	-6.3	.	.	.	.
N#C/C(=C(/O)CSc1ncn[nH]1)c1nc2ccccc2[nH]1	-13.6	63.6	+	0.2	30.5
COC(=O)N1CCCc2cc(C)ccc21	-10.8	-2.7	i	11.3*	38.5
COCCN(C(=O)COC(=O)C12CC3CC(CC(C3)C1)C2)c1c(N)n(Cc2ccccc2)c(=O)[nH]c1=O	14.4	.	.	.	.
NC(=O)COC(=O)CCCSc1nc2ccccc2s1	-15.2	-4.5	i	-2.0	29.5
Cc1cccc(Nc2nc(-c3cccs3)cs2)n1	4.6	-1.0	i	-2.9	-3.3
Fc1ccc(NC(=S)NN=C2CCCCCC2)cc1	28.9	0.9	i	-0.3	100.3*
CCN(c1cccc(C)c1)S(=O)(=O)c1ccc2c(c1)N(C(C)=O)CCS2	-3.6	-2.4	i	.	36.8
Cc1ccc(NCc2nc3ccccc3n2C)cc1C	-10.4	1.1	i	.	60.0*
O=C(NCCCN1CCN(Cc2ccccc2)CC1)C1CCN(S(=O)(=O)N2CCC3(CC2)OCCO3)CC1	-1.0	13.6	i	-1.4	-17.0
CCCNC(=O)C1(C)CCCN(Cc2ccc(-c3ccccc3)cc2)C1 (stereo not given)	-3.3	.	.	.	.
CC1(C)Cc2c(C#N)c(N)n(-c3ccccc3)c(=S)c2CO1	-6.5	28.9	i	.	19.7
CCCOc1ccc(N)cc1N	11.3	78.7*	+	-2.0	64.7*
O=[N+]([O-])c1cc2c(cc1C=Nc1ccccc1)OCO2	-77.5	33.4	i	.	-24.6
COc1ccc(CC(=O)NNC(=S)Nc2ccccc2)cc1Br	24.4	18.1	i	0.0	93.0*
CC(=O)NS(=O)(=O)c1ccc(NC(=O)c2ccc(S(=O)(=O)N3CCCC3)cc2)cc1	-10.2	.	.	.	.
CC12CCC(C(=O)NCCCN3CCOCC3)(C(Br)C1=O)C2(C)C (stereo not given)	1.4	-17.6	i	.	20.0
COc1ccc(-c2cc(C(=O)Nc3ccc(C)c(C)c3)no2)cc1	6.3	-4.6	i	.	60.6*
Nn1c(SC/C=C/c2ccccc2)nnc1-c1ccccn1	-37.8	6.0	i	-2.8	83.6*
Cc1ccc(C2(C)NC(=O)N(CC(=O)Nc3c(C)n(C)n(-c4ccccc4)c3=O)C2=O)cc1 (stereo not given)	-0.6	-6.7	i	12.6*	-0.2
COc1ccccc1C(=O)C1CCCN(Cc2cccc3nccnc23)C1 (stereo not given)	-1.4	-6.0	i	0.6	60.1*
CC1=C(C(=O)OCCOC(C)C)C(c2cc3c(cc2Br)OCO3)C2=C(CCCC2=O)N1 (stereo not given)	67.4*	10.2	i	-1.5	0.1
Nc1nc(-c2cccc(F)c2)cs1	39.3*	-14.2	i	3.9	17.0
COc1ccc(C(=O)N/N=C/c2cc3ccccc3[nH]c2=S)cc1	13.8	-5.2	i	0.0	91.3*
SMILES	MLLE-PAM2 inh	eIF4H inh	PABP polyA inh	Efa HMGR inh	PHOSPHO1 block
COc1ccc(C(=O)NCc2ccc3c(c2)cc(C)n3C)cc1	51.1*	49.1	i	-5.1	51.7
COc1ccc(CCNC(=O)CSc2nc(=O)n3cc(C)ccc3n2)cc1OC	1.4	.	.	.	.
CCOC(=O)Nc1ccc(N2CCOCC2)c(S(=O)(=O)N2CCOCC2)c1	8.5	1.9	i	.	47.7
O=C(CNC(=O)C1CCCCC1)NC1=NCCS1	39.7*	-6.8	i	-3.6	6.4
O=C(N/N=C/c1ccc([N+](=O)[O-])o1)c1cc(-c2ccncc2)nc2ccccc12	0.5	67.5*	+	-4.9	8.0
C=CCc1c(C)nc(-c2ccccc2)nc1Nc1ccccc1O	0.4	68.7	+	4.4	12.6
CCCCn1c(-c2csc3c2CCC(C)C3)n[nH]c1=S (stereo not given)	-48.6	13.0	i	1.3	84.1*
CCc1ccc(NC(=O)CC2C(=O)N(c3cccc(C)c3)C(=O)N2C2CC2)cc1 (stereo not given)	-18.3	4.4	i	0.3	40.8
COc1cc(/C=C2\SC(=O)N(c3cccc(Cl)c3)C2=O)cc([N+](=O)[O-])c1O	84.8*	.	.	-0.2	12.9
COc1cccc(C(NC(C)=O)c2nc(-c3ccc(OC)nc3)cs2)c1 (stereo not given)	1.7	.	.	.	.
Cc1ccc(F)c(NC(=O)/C(C#N)=C(\O)c2ccc(C(C)(C)C)cc2)c1	10.1	-3.4	i	-4.2	19.5
COc1ccc(-n2c(SC3CCOC3=O)nc3ccccc3c2=O)cc1OC (stereo not given)	-13.4	-4.0	i	-1.4	65.6*
O=C(c1ccco1)N1N=C(c2ccccc2O)CC1c1cccs1 (stereo not given)	4.8	.	.	.	.
O=C(Cc1ccccc1)NCCSCc1ccco1	31.4	-3.8	i	-6.6	49.5
CN(CC(=O)Nc1n[nH]c(=S)s1)S(=O)(=O)c1cccc2cccnc12	18.0	-4.2	i	.	60.4*
CCc1ccc(S(=O)(=O)NC(=S)NC2CCCCC2)cc1	42.8*	-13.5	i	1.7	5.5
COc1ccc(C2CC(c3c(O)cc(C)oc3=O)=NCCS2)c(OC)c1 (stereo not given)	-29.9	73.8*	+	-4.9	-4.9
CCOc1ccc2c(c1)-c1c(ssc1=S)C(C)(C)N2C	22.9	-1.8	i	3.8	69.5*
Cc1ccc(O)c(C(=O)c2cc(C#N)c(=O)n(CC3CCCO3)c2)c1 (stereo not given)	5.2	1.2	i	-5.2	19.9
COCCNc1nc(NCc2ccc(NC(C)=O)cc2)c2sc(-c3ccccc3)cc2n1	-2.5	.	.	.	.
O=[N+]([O-])c1cccc(C(=Nc2cccc(Cl)c2)NO)c1	2.6	70.3*	+	-0.5	-6.9
COc1ccc(CCNC(=O)COC(=O)c2cc(S(=O)(=O)N3CCOCC3)ccc2C)cc1OC	0.2	.	.	.	.
CCN(CC)c1ncnc2c1[nH]c1ccccc12	-13.4	71.5*	+	-7.8	1.0
CCc1ccc2c(c1)c1nc(C)sc1n2CC	6.2	-0.3	i	-7.1	91.5*
Cc1onc(-c2ccccc2Cl)c1C(=O)Nc1ccc(-c2nnc3n2CCCCC3)cc1	-69.6	5.2	i	-7.6	45.2
Cc1cc2cc(CNC(=O)COc3ccccc3)ccc2n1C	50.4*	8.7	i	.	41.5
O=C(NC1CCCCCC1)C(=S)NCCc1ccccc1	44.0*	-9.4	i	-9.2	-34.8
